Screens (PubChem)
Pf growth 96h = P. falciparum growth inhibition at 96 hours; P. falciparum luciferase reporter growth, 96 h; 320,000 compounds, 6.9% hits; Potency, µM (series often up to 28.7 µM), most hits filed as inhibitors
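Two-generation exposure (96 h) targets delayed-death phenotype. Reporter parasites carrying integrated firefly luciferase, in red cells at 2% hematocrit and 0.05% parasitemia final, kept at 37 C, 5% CO2; luminescence loss indicates inhibition.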
HCV inhibitor = blocks hepatitis C virus; Potency, µM (top dose mostly 41.8 µM), usual class: inhibitors; 340,000 compounds, 3.4% hits; Huh7.5.1 HCVcc-Cre infection, luciferase reporter, 44 h
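Antiviral activity was scored by luciferase reporter output from cells infected with HCVcc-Cre (~0.5 moi) in presence of compound, 44 h infection period, cells seeded 1,000/well 4 h prior.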
HCMV antiviral = human cytomegalovirus inhibition; activity change, negative = inhibition, % at 57.5 µM; AID 1259415; 410,000 compounds, 4.5% hits; HFF cells, HCMV-luciferase reporter, 72 h; stronger effect = lower value; in the data active = activity change below about -60%; inconclusive = no clear call, values can overlap the other calls; inactive = above about -39%
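Inhibition of viral replication was scored as loss of reporter luminescence in HFFs infected with HCMV-luciferase (MOI 1 PFU/cell) for 72 h; compounds tested at 2 doses, normalized to buffer and Salinomycin controls.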
Pf growth 48h = inhibits P. falciparum growth in the first generation, 48 h; P. falciparum luciferase growth in erythrocytes, 48 h; Potency, µM (titrated, usually from 28.7 µM), most hits filed as inhibitors; 310,000 compounds, 5.9% hits; AID 504832
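Luciferase-expressing P. falciparum in infected erythrocytes (2% hematocrit, 0.1% parasitemia final) in RPMI 1640/0.5% Albumax were exposed to compound for 48 hours at 37 C, 5% CO2; growth read as luminescence.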
A number is an active result. Hits are enriched below; roughly 13% of the tested compounds scored in any of these assays. Unless noted, calls come from the whole dose curve; as a rule, active = well fitted inhibition curve with a large enough effect; inconclusive = small, poorly fitted or top-dose-only effect, or another doubt; inactive = no such curve, though single readings can be large or run the other way.

For COc1ccc(OC)c2sc(NC(=O)CCSc3ccccc3)nc12 the results were Pf growth 96h inactive, HCV inhibitor 10µM, HCMV antiviral inactive and Pf growth 48h inactive.
`Cc1ccc(-c2noc(C3CCN(C(=O)Nc4ccc(C#N)cc4)CC3)n2)o1` gave Pf growth 96h inactive, HCV inhibitor 10µM, HCMV antiviral -83.7 and Pf growth 48h inconclusive.
CCC(=O)c1ccccc1OCC(=O)Nc1c(C)cccc1C was read as Pf growth 96h inactive, HCV inhibitor inactive, HCMV antiviral inactive and Pf growth 48h inactive.
Screening Cc1ccc(C(=O)Cn2c(=N)n(CCN3CCOCC3)c3ccccc32)cc1 returned Pf growth 96h inconclusive, HCV inhibitor inactive, HCMV antiviral inactive and Pf growth 48h 9.3µM.
Screening O=C(CSc1nnc(-c2ccncc2)n1Cc1ccco1)Nc1nccs1 returned Pf growth 96h 7.38µM, HCV inhibitor inconclusive, HCMV antiviral inactive and Pf growth 48h inactive.
`O=C(CN1C(=O)c2ccccc2S1(=O)=O)c1ccc2c(c1)OCCO2` gave Pf growth 96h inactive, HCV inhibitor inactive, HCMV antiviral -98 and Pf growth 48h inconclusive.
For CCOc1ccc(CCNC(c2nnc(-c3ccccc3)o2)c2ccccc2Cl)cc1OCC (stereo unspecified) the results were HCMV antiviral inactive.
For COc1cc(/C=C/[N+](=O)[O-])ccc1O the results were Pf growth 96h inconclusive, HCV inhibitor inactive, HCMV antiviral -104 and Pf growth 48h inconclusive.
For COc1cc(/C=C/C(=O)c2ccc([N+](=O)[O-])o2)ccc1O the results were Pf growth 96h inconclusive, HCV inhibitor inconclusive, HCMV antiviral -77 and Pf growth 48h 13µM.
COc1ccc(CCNC(=O)c2c(N)n(CCN3CCOCC3)c3nc4ccccc4nc23)cc1OC was read as Pf growth 96h 4.7µM, HCV inhibitor inconclusive, HCMV antiviral inactive and Pf growth 48h 9.3µM.
`COc1cc(CN2CCN(C(O)(c3ccccc3)c3ccccc3)CC2)cc(OC)c1OC` gave Pf growth 96h inconclusive, HCV inhibitor inactive, HCMV antiviral inactive and Pf growth 48h inconclusive.
Screening COc1ccc(NC(=O)Cn2c(=O)n(Cc3ccco3)c(=O)c3sc4ccccc4c32)cc1Cl returned HCMV antiviral inactive.
Screening Oc1ccccc1CN1CCCN(Cc2ccccc2O)C1 returned HCV inhibitor 8.9µM, HCMV antiviral inactive and Pf growth 48h inconclusive.
Cc1ccccc1NC(=O)CS(=O)(=O)c1cccc2nsnc12 was read as HCMV antiviral inactive.
`CCOc1ccc(CCNC(=O)CN2CCN(Cc3ccccc3F)C2=O)cc1OCC` gave Pf growth 96h 1.5µM, HCV inhibitor 11µM, HCMV antiviral inactive and Pf growth 48h inconclusive.
`COc1ccc(-n2ccc(=O)c(C(=O)O)n2)cc1` gave Pf growth 96h inactive, HCV inhibitor inactive, HCMV antiviral inactive and Pf growth 48h inactive.
`O=C(CSc1cccc2cccnc12)Nc1cc(C(=O)O)cc(C(=O)O)c1` gave Pf growth 96h inconclusive, HCV inhibitor 11µM, HCMV antiviral inactive and Pf growth 48h inactive.
Screening NC(=O)CC(NC(=O)c1ccc(Br)cc1)c1ccc(N2CCCCCCC2)c([N+](=O)[O-])c1 (stereo unspecified) returned Pf growth 96h 2.9µM, HCV inhibitor inconclusive, HCMV antiviral inactive and Pf growth 48h inactive.
For O=C(CCNC(=O)OCC1c2ccccc2-c2ccccc21)NOCc1ccccc1 the results were HCV inhibitor inactive and HCMV antiviral -77.0.
For O=C(c1ccccc1Cl)N1c2ncnn2C2(CCCCC2)[C@@H]2CCCC[C@@H]21 the results were HCMV antiviral inactive.
For Cn1ncc(Br)c1NC(=O)CSc1ccc(Cl)cc1 the results were Pf growth 96h inactive, HCV inhibitor 25µM, HCMV antiviral inactive and Pf growth 48h inactive.
For CCOC(=O)[C@@H]1[C@H]2COc3ccc(Br)cc3[C@@H]2N2C(=O)N(c3ccc(Br)cc3)C(=O)[C@]12C the results were Pf growth 96h inconclusive, HCV inhibitor inactive, HCMV antiviral inactive and Pf growth 48h inconclusive.
`COc1ccc(CCNc2ccc(S(=O)(=O)N3CCCC3)cc2[N+](=O)[O-])cc1` gave Pf growth 96h inconclusive, HCV inhibitor inconclusive, HCMV antiviral -62.3 and Pf growth 48h inactive.
Cc1cc(-c2ccccc2)c(C#N)c(N)n1 was read as Pf growth 96h inactive, HCV inhibitor 7.94µM, HCMV antiviral inactive and Pf growth 48h inactive.
Screening CCC(=O)NCCCc1nc2ccccc2n1Cc1ccccc1F returned Pf growth 96h inactive, HCV inhibitor inactive, HCMV antiviral inactive and Pf growth 48h inconclusive.
